Compounds with a hit are over-represented: about 1.2% of the library has one in this group of screens.
RGS8-Gao reg – RGS8-Galphao binding modulators, primary screen, biochemical, multiplexed bead flow cytometry | response (percent of control binding), % at 10 µM | actives lie on both sides | Guanine nucleotide-binding protein G(o) subunit alpha (Homo sapiens), P09471 | actives 0.34% (n = 220,000) | AID 1423, 2008; in the data active = response below about 60% or above about 140%; inactive = in between;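 note: Galphao activated as the GDP aluminium fluoride complex binding bead-coupled RGS8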
Target sequence (P09471 whole entry, looked up): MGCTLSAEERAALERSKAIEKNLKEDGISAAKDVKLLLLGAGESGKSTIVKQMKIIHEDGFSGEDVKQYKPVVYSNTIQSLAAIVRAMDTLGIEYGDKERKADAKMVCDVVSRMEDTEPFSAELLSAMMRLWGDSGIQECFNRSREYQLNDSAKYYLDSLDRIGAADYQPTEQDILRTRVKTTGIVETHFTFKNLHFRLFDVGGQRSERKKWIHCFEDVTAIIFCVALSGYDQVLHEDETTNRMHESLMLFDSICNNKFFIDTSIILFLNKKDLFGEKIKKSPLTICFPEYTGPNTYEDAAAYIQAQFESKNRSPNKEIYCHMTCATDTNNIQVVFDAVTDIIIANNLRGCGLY
RGS4-Gao reg – modulators of RGS4 binding to Galphao, primary screen, biochemical, multiplexed bead flow cytometry | Guanine nucleotide-binding protein G(o) subunit alpha (Homo sapiens), P09471 | actives lie on both sides | binding response (% of control), % at 10 µM | actives 0.33% (n = 220,000); in the data active = binding response below about 49% or above about 150%; inactive = in between;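 note: fluorescent Galphao activated with aluminum fluoride binding bead-coupled RGS4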
Avidin bead fluor – green autofluorescence of compounds with avidin beads – biophysical, 488/530 nm, flow cytometry, artefact control, profiling panel | compound fluorescence 488/530 nm; hits give high values | actives 0.38% (n = 220,000) | fluorescence (KMESF) at 10 µM; in the data active = fluorescence above about 47
RGS16-Gao – modulators of RGS16 binding to Galphao, primary screen, biochemical, human proteins, multiplexed bead flow cytometry. bead-based flow cytometry RGS16-Galphao binding, fluorescence; actives lie on both sides. binding response (% of control), % at 10 µM. AID 1441, 2008. actives 0.38% (n = 220,000). Regulator of G-protein signaling 16 (Homo sapiens) + Guanine nucleotide-binding protein …;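 note: Galphao activated by GDP with aluminum fluoride before binding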
GSH fluor – compound fluorescence on glutathione beads, profiling panel, artefact control, biophysical, 488/530 nm, flow cytometry; GSH beads flow cytometry, compound fluorescence 488/530 nm; hits give high values; fluorescence (KMESF) at 10 µM; actives 0.25% (n = 190,000); in the data active = fluorescence above about 89;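 note: glutathione beads carrying GST-tagged Bcl family fusion proteins plus one bare bead set; values are compound well signal with DMSO vehicle wells as background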
RGS7-Gao – RGS7-Galphao binding modulators, primary screen, biochemical, multiplexed bead flow cytometry; Guanine nucleotide-binding protein G(o) subunit alpha (Homo sapiens), P09471; binding response (% of control), % at 10 µM; actives lie on both sides; actives 0.35% (n = 220,000); in the data active = binding response below about 49% or above about 150%; inconclusive = no clear call, values can overlap the other calls; inactive = in between;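 note: fluorescent Galphao held in activated GDP-AlF4 state binding bead-coupled RGS7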
RGS4-Gao HTS – modulators of RGS–Galpha-o binding, primary screen, biochemical, multiplexed beads, flow cytometry, RGS4/7/8/16/19; shares compounds with RGS16-Gao; multiplexed bead flow cytometry; RGS4–Galpha-o binding response, % at 10 µM; actives 99% (n = 1,600); AID 1504, 2009;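 note: fluorescently labeled Galpha-o bound to GDP with aluminium fluoride binding biotinylated RGS beads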
Target sequence (P09471 whole entry, looked up): as above
Target sequence (P49798 whole entry, looked up): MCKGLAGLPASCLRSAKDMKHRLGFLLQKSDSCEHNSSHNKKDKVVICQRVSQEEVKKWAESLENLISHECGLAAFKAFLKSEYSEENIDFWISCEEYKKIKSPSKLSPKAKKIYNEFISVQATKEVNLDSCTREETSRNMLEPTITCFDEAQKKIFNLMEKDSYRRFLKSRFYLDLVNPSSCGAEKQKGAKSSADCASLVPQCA
Biotin-avidin – disruption of biotin probe capture by avidin, counter-screen for RGS protein interaction modulators, biochemical, flow cytometry, bead-based; inhibition, % at 10 µM; shares compounds with RGS16-Gao; streptavidin beads, fluorescein-biotin binding; 1,700 tested, under 10 active;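 active = inhibition above 50%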;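 note: median green fluorescence of gated singlet beads compared with DMSO control wells; 0% = DMSO wells and 100% = complete loss of bead fluorescence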
RGS8-Gao confirm – RGS8-Galphao binding modulators, confirmation, biochemical, multiplexed bead flow cytometry, single concentration | shares compounds with RGS16-Gao | bead-based flow cytometry RGS8-Galphao binding, fluorescence; actives lie on both sides | binding response (% of control), % at 10 µM | actives 3% (n = 1,700) | AID 1836, 2009; in the data active = binding response below about 72% or above about 130%; inactive = in between;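 note: Galphao activated as GDP AlF4 complex before binding bead RGS8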
RGS7-Gao confirm – RGS7-Galphao binding modulators, confirmation, biochemical, multiplexed bead flow cytometry, single concentration; shares compounds with RGS16-Gao; bead-based flow cytometry RGS7-Galphao binding; actives lie on both sides; response (percent of control binding), % at 10 µM; actives 7.8% (n = 1,700); AID 1837, 2009; in the data active = response below about 75% or above about 130%; inactive = in between;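 note: fluorescent Galphao activated with GDP and aluminum fluoride binding bead-coupled RGS7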
RGS16-Gao conf – modulators of RGS16-Galphao protein binding, confirmation, biochemical, single concentration, multiplexed bead flow cytometry; shares compounds with RGS16-Gao; bead-based flow cytometry; actives lie on both sides; response (% of control binding), % at 10 µM; actives 4% (n = 1,700); AID 1838, 2009; in the data active = response below about 74% or above about 130%; inactive = in between;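 note: Galphao activated as the GDP aluminium fluoride complex binding bead-coupled RGS16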
RGS4-Gao single – modulators of RGS4-Galphao protein binding, confirmation, biochemical, single concentration, multiplexed bead flow cytometry | binding response (% of control), % at 10 µM | actives 4% (n = 1,700) | shares compounds with RGS16-Gao | actives lie on both sides; in the data active = binding response below about 74% or above about 130%; inactive = in between
RGS19-Gao conf – regulators of RGS19-Galphao binding, confirmation, biochemical, single point, multiplexed bead flow cytometry | shares compounds with RGS16-Gao | bead-based flow cytometry RGS19-Galphao binding; actives lie on both sides | response (percent of control binding), % at 10 µM | actives 5% (n = 1,700); in the data active = response below about 50% or above about 160%; inactive = in between;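 note: 100% = no compound control and 0% = blank background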
The depositor's hits bear a star; i = inactive; ? = inconclusive; / = no result given; [ ] = another dose, or the depositor's remark. Unless noted, the rule behind the calls is not given here.

SMILES	RGS8-Gao reg	RGS4-Gao reg	Avidin bead fluor	RGS16-Gao	GSH fluor	RGS7-Gao	RGS4-Gao HTS	Biotin-avidin	RGS8-Gao confirm	RGS7-Gao confirm	RGS16-Gao conf	RGS4-Gao single	RGS19-Gao conf
CCOC(=O)Cc1csc(NC(=O)CSc2nnc(-c3ccc(F)cc3)o2)n1	72.3	60.8	3	-13.4*	12	56.6	60.8*	-1.2	94.7	68.0*	84.0	80.3	54.1
CCc1ccccc1NC1=CC(=O)CC(C)(C)C1	100.0	100.3	10	102.5	13	102.5	/	/	/	/	/	/	/
COCCNc1nc2nonc2nc1N(C)Cc1cccc2cnccc12	103.7	102.5	19	103.4	11	97.9	/	/	/	/	/	/	/
Cc1cc(NC(=O)CSc2nc(-c3ccc(F)cc3)cs2)no1	90.7	87.0	14	89.3	15	85.4	/	/	/	/	/	/	/
COc1ccc(C(=O)Nc2ccc(-c3cn4ccsc4n3)cc2)cc1S(=O)(=O)N1CCOCC1	17.2*	-45.8*	/	-56.4*	4	-7.2*	/	-0.7	97.9	93.1	98.5	97.7	98.1
O=C(Nc1ccc2c(c1)OCO2)C1CCN(C(=O)c2ccc(Cl)cc2)CC1	100.1	102.3	12	104.7	25	101.4	/	/	/	/	/	/	/
COc1cc(NC(=O)c2ccc(COc3ccccc3Br)o2)cc(OC)c1OC	111.8	148.8	77*	208.3*[activator]	30	126.4	148.8*	2.4	95.7	91.4	93.7	95.4	81.6
O=C(NCc1ccc2c(c1)OCO2)c1ccc(CSCc2ccccc2Cl)o1	74.6	54.5	7	8.8	12	48.3*	54.5*	0.7	98.3	100.9	101.4	102.6	106.3
C=CCNc1nc(Nc2ccccc2F)nc(OCC)n1	97.8	97.8	9	100.3	21	95.0	/	/	/	/	/	/	/
Clc1ccc(N/N=C/c2ccncc2)cc1Cl	127.9	108.9	7	198.8*[activator]	11	113.1	108.9*	-0.5	99.8	103.2	101.5	103.2	99.0
CCOC(=O)C1=C(N)OC2=C(C(=O)CCC2)C1c1ccccc1OCC (stereo unspecified)	96.8	134.6	172*	111.2	34	295.8*[activator]	134.6*	-0.2	97.4	93.1	97.1	99.4	98.6
COc1ccccc1CNC(=O)CCSCc1cccc(Cl)c1	145.8*[activator]	98.6	15	241.3	15	98.0	98.6*	-0.7	103.9	96.5	104.3	98.8	109.8
O=C(NCc1cccs1)c1ccc([N+](=O)[O-])cc1Cl	102.7	102.0	12	108.3	11	104.3	/	/	/	/	/	/	/
Cc1ccc(C)c(NC(=S)N/N=C2\CCc3ccccc32)c1	60.2	45.3*	2	46.5	/	?	/	0.0	96.9	96.4	97.9	96.5	112.6
CSc1ccccc1C(=O)OCC(=O)NC1CCS(=O)(=O)C1 (stereo unspecified)	101.9	98.7	23	91.2	10	103.7	/	/	/	/	/	/	/
CCCN1CCN(CCCNC(=O)CCNC(=O)Cn2ccc3ccccc3c2=O)CC1	141.7*[activator]	103.6	5	230.4	38	104.7	103.6*	1.7	101.0	102.8	103.0	102.3	106.1
Cc1nc2cc(C(=O)OCC(=O)Nc3cccc(Cl)c3)ccc2n1-c1ccccc1	99.5	99.5	11	99.0	11	99.6	/	/	/	/	/	/	/
COc1ccc2cc(C(=O)C3CCCN(C(=O)c4cc5nc(C)cc(C)n5n4)C3)ccc2c1 (stereo unspecified)	96.7	99.6	6	98.5	16	98.9	/	/	/	/	/	/	/
Cc1ccc(CN2CCN(/N=C/c3ccc(C(=O)O)cc3)CC2)cc1	99.9	99.7	14	98.1	9	98.5	/	/	/	/	/	/	/
CN(C)S(=O)(=O)c1cccc(NC(=S)NN=C(Cc2ccccc2)Cc2ccccc2)c1	53.6*	91.2	6	100.5	13	51.2	91.2*	1.4	101.2	103.5	102.2	107.2	98.3
COC(=O)C1(NC(=O)NC23CC4CC(CC(C4)C2)C3)CCCCC1	100.9	101.3	10	100.9	19	?	/	/	/	/	/	/	/
O=C(CCC1CCCCC1)NCCN1C2=NC[C@@H](Cc3ccccc3)N2C[C@H]1Cc1ccc(O)cc1	100.3	95.4	7	98.7	20	99.3	/	/	/	/	/	/	/
Cc1cccc(C(C)C)c1NC(=O)c1ccc(CN(c2ccccc2)S(=O)(=O)c2ccccc2)cc1	113.6	106.2	13	153.8	18	107.7	/	/	/	/	/	/	/
COc1ccc(N2CCN(C(CNC(=O)OCc3ccccc3)c3ccco3)CC2)cc1 (stereo unspecified)	124.5	104.2	13	188.7*[activator]	17	106.1	104.2*	2.7	102.6	98.7	101.4	100.2	97.9
O=C(c1ccccc1)c1c2c(cc3sc4ccccc4[n+]13)-c1cccc3cccc-2c13	115.5	141.1	5	92.6	2	198.6*[activator]	141.1*	-0.4	103.6	115.7	105.5	123.4	96.0

Source: PubChem
